Screens: PubChem BioAssay, Broad Institute
esBAF inh = Bmi1 luciferase reporter increase in mESCs, primary screen, esBAF inhibitor project, mouse ES cells, Bmi1 luciferase knock-in, single point; 24 h; 100% = twice the neutral-well signal; reporter increase, % at 12.5 µM; hit rate 2% among 350,000; AID 602393, 2012; in the data active = activation above about 40%; inconclusive = no clear call, values can overlap the other calls;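 also: a rise in the Bmi1 reporter signal indicates esBAF inhibition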
N-glyco inh = increase of ERlucT glycosylation luciferase signal, primary screen, N-linked glycosylation inhibitor project, D54 ERlucT cells, luminescence, set 2; D54 ERlucT glycosylation luciferase reporter, 24 h; percent of 100 nM tunicamycin response; reporter increase, % at 12.5 µM; hit rate 0.23% among 360,000;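 active = mean luciferase reporter signal, scaled so untreated is 0 and the glycosylation-blocking control 100, at or above a set limit in every replicate; inconclusive = mean reaches the limit but not every replicate does; inactive = mean below the limit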;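 also: luciferase carries N-glycosylation sites so blocking glycosylation raises the light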
Wnt bcat act = Wnt/beta-catenin pathway activators, primary screen, cell-based, plate reader, single point. Wnt/beta-catenin reporter cell assay, activator. activation, % at 9.35 µM. hit rate 1.2% among 300,000; in the data active = activation above about 30%, passing the limit was not always enough; inconclusive = no clear call, values can overlap the other calls
PvdQ inh = P. aeruginosa PvdQ acylase inhibitors, primary screen, biochemical, fluorescence, plate reader and imaging, single point. PvdQ acylase [Pseudomonas aeruginosa LESB58]. purified PvdQ acylase. inhibition, % at 10 µM. hit rate 0.063% among 340,000; in the data active = inhibition above about 30%, passing the limit was not always enough; inconclusive = no clear call, values can overlap the other calls
Vif inh = HIV Vif self-association inhibitors, primary screen, imaging, HEK293T, single point; HEK293T cells, Vif self-association by quenched fluorescence, 24 h; hit rate 0.35% among 340,000; inhibition, % at 7.49 µM; in the data active = inhibition above about 50%, passing the limit was not always enough; inconclusive = no clear call, values can overlap the other calls; inactive = below about 31%
MITF TRPM1 HTS = activators of MITF-driven TRPM1 promoter reporter, primary screen, cell-based, SK-MEL-5, luciferase, single point; SK-MEL-5 TRPM1-promoter luciferase, 24 h; % of positive control, neutral wells = 0; activation, % at 12.5 µM; hit rate 0.75% among 300,000;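 active = mean activation of at least 80% with every replicate also reaching 80%; inconclusive = mean reaches 80% but some replicate falls short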
Numbers stand for hits; – = inactive; ? = inconclusive; · = no result given. This is a sample that favours compounds with a hit; in the whole collection about 2.9% have one here.

SMILES	esBAF inh	N-glyco inh	Wnt bcat act	PvdQ inh	Vif inh	MITF TRPM1 HTS
Cc1noc(C)c1S(=O)(=O)Nc1ccc2c(c1)C(=O)N([C@H](C)CO)C[C@H](C)[C@H](CN(C)S(=O)(=O)c1cccs1)OCCCC[C@@H](C)O2	–	·	·	·	·	·
O=C(CCC1CCCN(C(=O)c2ccncc2)C1)NCc1ccc(F)c(F)c1 (stereo unspecified)	·	–	–	–	–	–
NC1=NC(=Nc2cccc(S(N)(=O)=O)c2)c2ccccc21	–	–	–	–	–	–
CO[C@H]1CN(C)C(=O)c2cc(NC(C)=O)ccc2OC[C@@H](C)N(C(=O)CN2CCOCC2)C[C@@H]1C	–	·	·	·	·	·
CC(=O)NCCc1ccc(C(=O)COC(=O)c2cc(C)oc2C)cc1	–	–	37	–	–	–
COc1ccc(NC(=O)c2cc3ccccc3cc2OC)cc1OC	·	–	–	–	–	–
CC(C)CN1C(=O)c2ccc(NC(=O)c3ccccc3F)cc2C1=O	47	–	·	–	–	–
O=C1/C(=C/c2cccc([N+](=O)[O-])c2)Oc2cc(O)ccc21	–	–	–	41	–	–
C[C@@H]1CCCCO[C@H](CN(C)S(=O)(=O)c2ccccc2)[C@@H](C)CN([C@H](C)CO)C(=O)c2cc(NC(=O)CCC(F)(F)F)ccc2O1	–	·	·	·	·	·
C[C@H]1CN([C@@H](C)CO)C(=O)Cc2cc(NC(=O)c3ccncc3)ccc2O[C@@H]1CN(C)Cc1ccc(C(=O)O)cc1	–	·	·	·	·	·
CCCN1C[C@H](C)[C@@H](OC)CN(C)C(=O)c2cc(NC(=O)c3cccc(F)c3)ccc2OC[C@H]1C	–	·	·	·	·	·
COCC(=O)N1C[C@@H](C)[C@H](OC)CN(C)C(=O)c2ccc(NC(=O)C3CCC3)cc2OC[C@@H]1C	–	·	·	·	·	·
CCCNC(=O)c1ccc2snnc2c1	–	–	–	–	–	·
Cc1csc(=O)n1CC(=O)OCc1cccc2ccccc12	58	–	–	–	–	·
Cc1nn(-c2ccccc2)cc1C(=S)Nc1ccccc1	49	–	–	–	–	–
COc1cc(CNCc2ccccn2)ccc1OCc1ccc(Cl)c(Cl)c1	–	–	–	–	–	105
O=C(Cn1nc(-c2ccccc2)c2ccccc2c1=O)Nc1ccccn1	48	–	·	–	–	–
CN1C(=O)c2cc(NC(=O)C3CCOCC3)ccc2OC[C@@H]2O[C@@H](CC(=O)O)CC[C@H]21	–	·	·	·	·	·
Cc1cc(C=C2C(=O)c3ccccc3C2=O)c(C)n1C	–	–	63	–	–	–
CO[C@@H]1CN(C)C(=O)c2ccc(NC(=O)C3CC3)cc2OC[C@H](C)N(C(=O)C2CCOCC2)C[C@H]1C	–	·	·	·	·	·
COc1ccc(N=Cc2c(O)[nH]c3ccccc23)cc1	–	–	59.2	–	–	–
CN(C)c1ccc(C(O)c2cc3ccccc3s2)cc1 (stereo unspecified)	52.0	–	–	–	–	–
CCc1ccccc1NC(=O)c1cc2sccc2n1C	–	–	–	–	–	–
CC(C)CC#Cc1ccc2c(c1)O[C@@H](CN(C)S(=O)(=O)c1cccc(F)c1)[C@H](C)CN([C@@H](C)CO)S2(=O)=O	–	·	·	·	·	·
COc1cc(/C=C/C(=O)OCC(=O)N(C)Cc2ccccc2)ccc1O	–	–	–	–	51	–
SMILES	esBAF inh	N-glyco inh	Wnt bcat act	PvdQ inh	Vif inh	MITF TRPM1 HTS
CC(CC(=O)Nc1nc2ccccc2[nH]1)c1ccccc1 (stereo unspecified)	70	–	–	–	–	–
COc1ccccc1Nc1nc(-c2cccs2)cs1	52	–	–	–	·	–
Cc1cc(C(=O)COC(=O)c2ccc(F)cc2F)c(C)n1C1CC1	–	–	–	–	–	118
Cn1cnc(S(=O)(=O)N[C@H]2C=C[C@@H](CC(=O)NCC3CC3)O[C@H]2CO)c1	–	·	·	·	·	·
O=C(NCC(=O)N1CCCC1)c1ccccc1F	48	–	–	–	–	–
O=C(OCC(=O)N1CCC(Cc2ccccc2)CC1)c1ccccc1O	·	–	–	–	–	90
CN(C)C(=O)C[C@H]1CC[C@H](NC(=O)C2CC2)[C@@H](CO)O1	–	·	·	·	·	·
COc1ccc(/C=N/N2CCOCC2)cc1O	–	–	·	–	–	–
